± gives the standard deviation of the averaged measurements.
system: Caenorhabditis elegans N2 infected with Nematocida parisii ERTm1; experiment: progeny production relative to DMSO uninfected control; higher = more progeny despite microsporidia infection (inhibition of infection with low host toxicity); conditions: infection time 6 days; 40 µM
Summary of the method: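 Progeny production is reported as a percentage of spore-free vehicle wells and averaged across replicates. It was measured after bleach-synchronised wild-type C. elegans L1 larvae (100 per well) spent 6 days shaking at 21°C in K-medium with E. coli OP50, 15,000 N. parisii spores/μL and compound at 100 μM or 40 μM in 1% DMSO. Counting used Rose Bengal staining, flatbed scanning and WorMachine, and each compound and dose was tested three times.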

Compound	progeny production
NCC(=O)Nc1ccc(-n2nc(C(F)(F)F)cc2-c2ccc3c(ccc4ccccc43)c2)cc1	4.52 ± 2.6%
O=C(c1ccc(F)cc1)N1CCN2C(=O)c3ccccc3C12c1ccccc1 (configuration not stated)	2.5 ± 1.4%
O=C(Nc1ccccc1)N(Cc1cc(Br)ccc1O)c1ccc(F)cc1	3.85 ± 1%
Nc1cccc(-c2nc(N)nc(NC3Cc4ccccc4C3)n2)c1	8.19 ± 3.8%
NC(=O)c1[nH]c2ccc(S(N)(=O)=O)cc2c1-c1ccccc1	4.85 ± 2.6%
COc1ccc(C)cc1NC(=O)c1ccc(S(=O)(=O)N2CCCCC2)cc1	7.49 ± 1.3%
C[C@@H]1O[C@@H]1P(=O)(O)O	4.36 ± 0.35%
O=C(c1ccccc1)N1CCN(c2ccccc2NC(=O)C(Cl)(Cl)Cl)CC1	13 ± 10%
CN(C)[C@@H]1C(=O)C(C(N)=O)=C(O)[C@@]2(O)C(=O)C3=C(O)c4c(O)c(NC(=O)CN5CCCC5)cc(F)c4C[C@H]3C[C@@H]12	4.54 ± 0.11%
Nc1nc(F)nc2c1ncn2[C@H]1O[C@@H](CO)[C@H](O)[C@@H]1O	2.33 ± 1%
O=C(O)c1ccc(-c2ccc(O[C@H]3O[C@H](CO)[C@@H](O)[C@H](O)[C@@H]3O)cc2)cc1	5.12 ± 2.8%
O=C(Nc1nnc(-c2ccc(Cl)cc2)o1)c1nc2ccccc2s1	8.93 ± 4.2%
Nc1nnc(-c2ccc(Cl)cc2)s1	5.44 ± 1.4%
Nc1nc2c(ncn2COC(CO)CO)c(=O)[nH]1	7.03 ± 4.7%
O=C(O)COc1cccc2c1CC[C@](O)(COC(=O)N(c1ccccc1)c1ccccc1)C2	4.24 ± 0.25%
CCCCc1ccc(-c2cc(C(=O)O)cc(-c3ccc(Cl)cc3)n2)cc1	5.13 ± 5.7%
O[C@@](Cn1cnnn1)(c1ccc(F)cc1F)C(F)(F)c1ccc(-c2ccc(OCC(F)(F)F)cc2)cn1	3.9 ± 1.3%

Reference: the supplement of paper PMC10732440
